The results in this text go back to PubChem BioAssay (Tox21).

Results filed as inconclusive are left out. Where a call stands in place of a potency, no number is given. The source made the active and inactive calls. The call rests on the fitted dose curve; in most records, active means well fitted inhibition curve with a large enough effect in the repeat runs; inconclusive means weak or mixed curves; inactive means flat fitted curve, though single readings scatter.

Voltage-gated inwardly rectifying potassium channel KCNH2 (Homo sapiens), sequence (Q12809 whole entry, looked up): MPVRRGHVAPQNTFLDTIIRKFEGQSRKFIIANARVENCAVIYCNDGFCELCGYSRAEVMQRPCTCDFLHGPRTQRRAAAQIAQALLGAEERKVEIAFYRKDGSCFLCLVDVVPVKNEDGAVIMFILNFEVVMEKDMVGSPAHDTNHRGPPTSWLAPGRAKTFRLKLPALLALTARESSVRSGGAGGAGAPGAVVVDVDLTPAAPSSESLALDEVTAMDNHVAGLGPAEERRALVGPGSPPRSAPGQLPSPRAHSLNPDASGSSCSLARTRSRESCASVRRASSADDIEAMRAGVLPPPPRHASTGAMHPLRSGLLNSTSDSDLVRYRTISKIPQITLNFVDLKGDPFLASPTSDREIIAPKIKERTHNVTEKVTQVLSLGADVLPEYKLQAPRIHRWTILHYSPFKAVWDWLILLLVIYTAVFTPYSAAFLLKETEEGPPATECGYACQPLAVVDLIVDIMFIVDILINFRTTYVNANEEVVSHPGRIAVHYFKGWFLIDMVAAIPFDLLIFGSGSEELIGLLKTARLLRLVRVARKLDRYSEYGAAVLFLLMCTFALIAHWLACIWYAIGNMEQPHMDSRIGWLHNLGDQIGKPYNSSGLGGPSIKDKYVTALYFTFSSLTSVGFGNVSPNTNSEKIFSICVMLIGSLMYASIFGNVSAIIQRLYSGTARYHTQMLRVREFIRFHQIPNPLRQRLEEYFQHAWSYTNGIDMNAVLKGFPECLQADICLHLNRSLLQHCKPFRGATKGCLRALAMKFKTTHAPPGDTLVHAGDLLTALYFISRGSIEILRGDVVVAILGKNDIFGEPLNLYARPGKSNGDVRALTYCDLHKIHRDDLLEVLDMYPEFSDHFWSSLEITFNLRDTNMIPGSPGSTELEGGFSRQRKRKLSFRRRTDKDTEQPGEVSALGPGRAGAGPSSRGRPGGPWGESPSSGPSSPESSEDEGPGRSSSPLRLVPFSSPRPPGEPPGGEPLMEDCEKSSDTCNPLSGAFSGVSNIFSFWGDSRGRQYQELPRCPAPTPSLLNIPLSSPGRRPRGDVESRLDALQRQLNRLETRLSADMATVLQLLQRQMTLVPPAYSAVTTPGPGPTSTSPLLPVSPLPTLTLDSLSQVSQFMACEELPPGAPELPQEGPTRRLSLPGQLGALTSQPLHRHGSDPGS

This assay has as its target Voltage-gated inwardly rectifying potassium channel KCNH2 (Homo sapiens) (UniProt Q12809). The assay is described as follows: Human Ether-a-go-go-Related Gene (hERG) channel small molecule antagonists: fluorescence cell-based qHTS assay (AID 1671200). Further: nearly all actives have a fitted effect of over 50% in size. Particulars: hERG-U2OS cells, FluxOR thallium flux fluorescence; series mostly up to 76.8 µM. The text has this:
National Center for Advancing Translational Sciences [NCATS]
U.S. Environmental Protection Agency [EPA]
National Institutes of Environmental Health Sciences [NIEHS]
National Toxicology Program [NTP]
U.S. Food and Drug Administration [FDA]
Mutations in the hERG channel cause Long QT (LQT) syndrome. LQT syndrome is a cardiac disorder which can cause ventricle arrhythmia and sudden death. Additionally, compounds which block the hERG channel can cause acquired LQT syndrome. Several FDA approved drugs have been removed from the market due to their hERG blocking activity. A cell-based hERG channel inhibition assay can be used to screen chemical compounds that inhibit hERG channel. This assay measures hERG channel activity using thallium ions as surrogate ions to measure potassium into the cells.
Tox21 Assay Protocol Summary:
hERG-U2OS cells were resuspended in culture medium and dispensed into 1536-well, black wall/clear-bottom plates at 1000cells/well/3uL using a Multidrop Combi dispenser (Thermo Fisher, Waltham, MA). After plates were incubated at 37 C overnight, 3 uL of Loading Buffer provided by FluxOR II Potassium Ion Channel Assay kit (Thermo, Carlsbad, CA) was added to each well. The assay plates were then incubated at room temperature in the dark for 1h. […] After the assay plates were incubated at room temperature for 10 min, 1 uL of Stimulus Buffer provided by FluxOR II Potassium Ion Channel Assay kit was added into each well and fluorescence intensity (480nm excitation/540nm emission) was continuously measured for 2 min at 1 second intervals using a Functional Drug Screening System (FDSS) 7000EX kinetic plate reader (Hamamatsu, Japan).
Take `C=C(C)C(=O)OCC(CC)CCCC` (stereo not given): the Potency entry is “inactive”.
For `Nc1cccc(Cl)c1` the value was “inactive”; for `C=CC(=O)OCCCCCC(C)C`, “inactive”.
The value for `COS(=O)(=O)OC` was “inactive”.
On to `Cc1cccc(N)c1C`, for which the Potency entry was “inactive”.
For `CN(C)C(=O)Nc1cccc(C(F)(F)F)c1`, the Potency entry was “inactive”.
`Nc1cc(Cl)cc(Cl)c1`: the Potency result is “inactive”.
As to `CC(C)CCCCCCOC(=O)c1ccccc1C(=O)OCCCCCCC(C)C`, the Potency entry is “inactive”.
Take `[N-]=[N+]=CC(=O)OC[C@H](N)C(=O)O`: the Potency entry is “inactive”.
On to `CCOP(=S)(OCC)Oc1cc(C)nc(C(C)C)n1`, for which the Potency entry is “inactive”.
For `CCCCC(CC)C(=O)Cl` (stereo not given) the value was “inactive”.
For `CN(C)C(=O)Cl` the value was “inactive”; for `C[C@H]1C(=O)O[C@@H]2CCN3CC=C(COC(=O)[C@](C)(O)[C@]1(C)O)[C@H]23`, “inactive”; for `OCCCCO`, “inactive”.
`COP(=S)(OC)SCN1C(=O)c2ccccc2C1=O`: the Potency result is “inactive”.
The value for `O=C(O)C(Br)Br` was “inactive”; that for `CCCOC(=O)c1ccccc1C(=O)OCCC` was “inactive”.
In the case of `C=CC#N`, the Potency entry is “inactive”.
The value for `c1ccc2c(c1)CCCC2` was “inactive”; that for `CN(C)CCC#N` was “inactive”; that for `Cc1ccccc1N` was “inactive”.
For `CCOC(=O)CC(SP(=O)(OC)OC)C(=O)OCC` (stereo not given) the value was “inactive”; for `Cc1cccc(N)c1`, “inactive”; for `CNc1cnn(-c2cccc(C(F)(F)F)c2)c(=O)c1Cl`, “inactive”.
For `O=[N+]([O-])c1ccc(Cl)cc1`, the Potency entry is “inactive”.
The value for `C/C=C/c1ccc2c(c1)OCO2` was “inactive”; that for `CNC(=O)O/N=C/C(C)(C)S(C)(=O)=O` was “inactive”; that for `Cc1ccc(N=C=O)cc1N=C=O` was “inactive”.
For `O=C(O)c1cc(Oc2ccc(C(F)(F)F)cc2Cl)ccc1[N+](=O)[O-]` the value was “inactive”; for `NNc1ccccc1`, “inactive”; for `OCC(O)CCl` (stereo not given), “inactive”.
For `O=C/C=C/c1ccccc1` the value was “inactive”; for `O=[N+]([O-])c1ccc(Cl)c(Cl)c1`, “inactive”.
`CCNc1nc(Cl)nc(NC(C)C)n1`: the Potency entry is “inactive”.
For the compound `CN(C)NC(=O)CCC(=O)O`, the Potency entry is “inactive”.
On to `OC[C@@H](O)[C@H]1O[C@@H]2O[C@H](C(Cl)(Cl)Cl)O[C@@H]2[C@H]1O`, for which the Potency result was “inactive”.
Regarding `CN(C)C(=O)C(c1ccccc1)c1ccccc1`, the Potency result was “inactive”.
Turning to `CCCCCCCCCCCCCCCCCC(=O)O`, the Potency result was “inactive”.
In the case of `CNC(=O)O/N=C(\SC)C(=O)N(C)C`, the Potency result is “inactive”.
The value for `Cc1cc(Cl)ccc1OC(C)C(=O)O` (stereo not given) was “inactive”.
